Source: PubChem BioAssay
ASK1 primary = human ASK1 kinase inhibition, primary screen; Q99683; 22,000 tested, 0.99% active; inhibition, % at 7.44 µM; AlphaScreen MKK6 phosphorylation by ASK1, luminescence; in the data active = inhibition above about 35%;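 note: 0% = median of compound wells and 100% = no enzyme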
Target sequence (Q99683 whole entry, looked up): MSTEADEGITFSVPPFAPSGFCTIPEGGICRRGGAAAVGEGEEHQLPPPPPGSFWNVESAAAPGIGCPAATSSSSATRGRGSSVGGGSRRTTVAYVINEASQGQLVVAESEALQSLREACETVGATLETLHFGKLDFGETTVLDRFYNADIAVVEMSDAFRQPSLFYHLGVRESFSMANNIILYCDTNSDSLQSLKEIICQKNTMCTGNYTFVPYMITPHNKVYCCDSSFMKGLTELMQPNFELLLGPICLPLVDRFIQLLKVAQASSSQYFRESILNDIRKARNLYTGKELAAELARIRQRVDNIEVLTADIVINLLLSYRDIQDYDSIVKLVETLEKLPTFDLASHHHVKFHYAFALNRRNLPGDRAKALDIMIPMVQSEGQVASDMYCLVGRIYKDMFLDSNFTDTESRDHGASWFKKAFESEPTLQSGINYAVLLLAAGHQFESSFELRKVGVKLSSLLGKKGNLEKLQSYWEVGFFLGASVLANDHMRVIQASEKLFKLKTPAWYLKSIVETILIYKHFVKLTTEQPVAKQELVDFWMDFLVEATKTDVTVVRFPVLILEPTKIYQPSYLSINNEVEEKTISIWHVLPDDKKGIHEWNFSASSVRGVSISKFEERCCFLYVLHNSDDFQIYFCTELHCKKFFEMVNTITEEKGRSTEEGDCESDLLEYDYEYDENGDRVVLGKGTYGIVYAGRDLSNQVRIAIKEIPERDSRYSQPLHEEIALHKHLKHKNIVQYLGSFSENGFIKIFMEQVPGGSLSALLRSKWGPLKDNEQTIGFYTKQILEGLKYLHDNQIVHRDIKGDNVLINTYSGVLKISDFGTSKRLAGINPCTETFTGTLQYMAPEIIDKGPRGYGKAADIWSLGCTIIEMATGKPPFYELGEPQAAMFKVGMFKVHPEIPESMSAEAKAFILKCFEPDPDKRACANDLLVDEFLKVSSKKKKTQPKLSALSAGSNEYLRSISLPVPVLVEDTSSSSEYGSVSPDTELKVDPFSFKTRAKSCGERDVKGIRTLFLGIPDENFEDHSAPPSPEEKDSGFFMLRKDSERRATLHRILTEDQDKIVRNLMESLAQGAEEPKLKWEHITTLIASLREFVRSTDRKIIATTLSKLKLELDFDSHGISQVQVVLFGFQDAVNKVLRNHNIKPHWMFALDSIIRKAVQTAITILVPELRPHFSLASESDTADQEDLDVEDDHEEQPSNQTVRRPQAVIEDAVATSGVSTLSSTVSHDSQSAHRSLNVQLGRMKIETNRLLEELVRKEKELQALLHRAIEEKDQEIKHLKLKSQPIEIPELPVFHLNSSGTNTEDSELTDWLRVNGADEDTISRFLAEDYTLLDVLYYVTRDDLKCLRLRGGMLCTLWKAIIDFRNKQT
ULK1 inh = inhibitors of human ULK1 kinase; inhibition, % at 5.96 µM; 30,000 tested, 1.9% active; AlphaScreen Atg13 phosphorylation by ULK1, luminescence; O75385; AID 1259251; in the data active = inhibition above about 43%;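 note: 0% = median of compound wells and 100% = no enzyme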
* = called active by the depositor; . = no result given; ! = a repeat was not active. Hits are enriched below; roughly 2.5% of the tested compounds scored in any of these assays.

SMILES	ASK1 primary	ULK1 inh
O=C(NCCN1CCOCC1)c1ccnc(NCc2ccc3c(c2)OCO3)c1	-7	0
COc1cc2nc(Nc3ccncc3)nc(Nc3ccc(N4CCOCC4)cc3)c2cc1OC	42*	-4
Cc1ncn(-c2ccc(Nc3ncc4cccc(-c5cnc6ccccc6c5)c4n3)cc2)n1	-8	10
O=C(CNC(=O)c1ccccc1)NCC(=O)N/N=C/c1ccco1	.	-6
CC(=O)Nc1ccc(Nc2nc(Nc3ncccn3)nc3c2ncn3C(C)C)cc1	3	47*
CN(C)c1ccc(O)c2c1C[C@H]1C[C@H]3[C@H](N(C)C)C(=O)C(C(N)=O)=C(O)[C@@]3(O)C(=O)C1=C2O	.	10
CCCNC(=O)c1ccnc(Nc2ccccn2)c1	6	27
CC(C)N(CCNC(=O)c1ccc2nc(Nc3cccnc3)sc2c1)C(C)C	3	0
O=C(Cc1cn(-c2ccc(Nc3nccc4ccccc34)nn2)c2ccccc12)Nc1ccccc1	5	6
Cc1cc(N)nc(-c2ccc(C(=O)NC3CC3)cc2)n1	3	56*
O=C(NCc1nc2ccccc2[nH]1)c1csc(Nc2ccc(-n3ccnc3)cc2)n1	11	0
CNC(=O)c1ncccc1Nc1cc(Nc2ccc(C(=O)N(C)C)cc2OC)ncc1C(F)(F)F	16	24
c1cc(Nc2nc(NC3CC3)c3ncn(-c4ccsc4)c3n2)ccn1	-3	-3
NS(=O)(=O)c1ccc(Nc2nccc(-c3ccc(Nc4ccccc4)cc3)n2)cc1	-59	-4
NC1CCC(C(=O)Nc2ccc3[nH]ncc3c2)CC1 (stereo not drawn)	14	55*!
COc1ccc(-c2cccc(C(=O)NC3CC3)c2)cn1	4	7
CNC(=O)c1ccccc1Nc1cc(NC(=O)Cc2cccc(F)c2)ncc1C(F)(F)F	-3	55*
Cc1cc(Nc2ccccc2)nc(Nc2ccc(N3CCOCC3)cc2)n1	19	-4
CNC(=O)c1ncccc1Nc1cc(Nc2ccc(N3CCOCC3)cc2OC)ncc1C(F)(F)F	24	46*
CCCCCC(O)C1C(=O)OC(C)C(O)/C=C/C=C/C=C/C=C/C=C(\C)C(O)CC(O)CC(O)CC(O)CC(O)CC(O)CC1O (stereo not drawn)	.	3
O=C(Nc1ccncc1)C1CCN(C(=O)C(O)c2ccc(Br)cc2F)CC1 (stereo not drawn)	9	-6
Cc1cnc(Nc2ccc(N3CCOCC3)cc2)nc1Nc1ccccc1	15	30
Clc1cccc2sc(NCCn3cccn3)nc12	.	3
CNC(=O)c1cc(F)ccc1Nc1cc(Nc2ccc(NC(C)=O)cc2)ncc1C(F)(F)F	3	79*
CNS(=O)(=O)c1ccccc1Nc1cc(Nc2ccc(N3CCCC3=O)cc2)ncc1C(F)(F)F	-6	50*
SMILES	ASK1 primary	ULK1 inh
O=C(NCCO)C1CCN(c2ccc(N3CCCC3CO)nn2)CC1 (stereo not drawn)	-5	-4
CNC(=O)c1ncccc1Nc1cc(Nc2ccc3c(c2)CC(=O)N3)ncc1C(F)(F)F	23	11
Cc1cncc2cccc(NC3CCN(C(=O)C(N)c4ccc(Br)cc4)C3)c12 (stereo not drawn)	-15	12
c1ccc(Nc2nc(NCCN3CCOCC3)c3ncn(C4CCCCC4)c3n2)cc1	11	-10
NC(=O)c1ccccc1Nc1cc(NC(=O)Cc2ccc(F)c(F)c2)ncc1C(F)(F)F	-21	19
CCCCCCN1C(=O)CSC1c1ccccc1 (stereo not drawn)	.	-3
CCCN(C(=O)C(c1ccccc1)c1ccccc1)C1CCN(C)CC1	.	-9
CC(C)n1cnc2c(NCCO)nc(Nc3cccc(N(C)C)c3)nc21	13	20
CNC(=O)c1ccccc1Nc1cc(Nc2ccc(C(=O)N3CC[C@H](O)C3)cc2OC)ncc1C(F)(F)F	8	88*
c1cc(-n2cnc(N3CCOCC3)n2)ccc1Nc1cc2cc(-c3cn[nH]c3)ccc2cn1	-6	87*
c1cc(-n2cnc(N3CCOCC3)n2)ccc1Nc1ncc2cc(-c3cn[nH]c3)ccc2n1	9	11
O=C(c1cnccc1Nc1ccc(Cl)c(F)c1)N1CCNCC1	3	-6
c1ccc(Nc2nc3ncnc(NCCOc4ccccc4)c3[nH]2)cc1	-2	-20
Cc1cnc(Nc2ncccn2)nc1NC1CC1	-22	16
Cc1ncn(-c2ccc(Nc3nccc(-c4ccc(NS(C)(=O)=O)cc4)n3)cc2)n1	6	57*
O=C(Nc1ccc(N2CCOCC2)cc1)c1ccnc(Nc2ccncc2)c1	-22	49*
C[N+](C)(C)CCOC(c1ccccc1)c1ccccc1	.	82*
COc1cc(N2CCOCC2)ccc1Nc1ncc(Cl)c(Nc2ccccc2C(=O)NC2CC2)n1	-3	12
O=C1Cc2cc(NC(=O)c3ccc(Br)cc3)ccc2N1	.	-14
CCn1cc(-c2ccc3cnc(Nc4ccc(-n5cnc(N6CCOCC6)n5)cc4)nc3c2Cl)cn1	3	78*
Cc1n[nH]c(C)c1-c1ccc2nc(C(C)C)[nH]c(=O)c2c1	6	60*
COc1cc(Nc2cc(Nc3cccc(N(C)C)c3)ncn2)cc(OC)c1OC	22	11
c1cncc(CNc2nc(-c3ccc(N4CCOCC4)nc3)nc3nc[nH]c23)c1	-2	59*
c1cncc(CNc2nc(Nc3ccc(N4CCOCC4)cc3)c3ncn(C4CCCCC4)c3n2)c1	-22	62*
c1ccc(Nc2nc(N3CCN(c4ccccn4)CC3)nc3c2ncn3C2CCCCC2)cc1	18	-3
SMILES	ASK1 primary	ULK1 inh
O=S(=O)(NCc1nc(-c2ccncc2)n[nH]1)c1cccs1	9	11
CS(=O)(=O)Nc1ccc(-c2ccnc(Nc3cccc(S(N)(=O)=O)c3)n2)cc1	-20	58*
COc1cc(Nc2nc(-c3ccc(C(N)=O)cc3)nc3nc[nH]c23)cc(OC)c1OC	24	11
O=C(NCCCN1CCCC1=O)c1cnc(-c2cccs2)s1	-8	-6
Cc1cnc(-c2ccc(N3CCOCC3)nc2)nc1Nc1ccc(N2CCOCC2)cc1	16	52*
O=C1CCCN1CCn1cnc2c(NCCOc3ccccc3)nc(Nc3nccc4ccccc34)nc21	-10	0
COc1cccc(CN(C)C(=O)c2cn(C)c3cc(-c4cn[nH]c4)ccc23)c1	11	-44
CC(C)c1nc2ccc(-c3cnn(C)c3)cc2c(=O)[nH]1	-10	-3
CN1CCN(C(=O)c2ccc(-c3nc(Nc4ccc(N5CCOCC5)cc4)c4ncn(C5CCCCC5)c4n3)cc2)CC1	13	1
CNC(=O)c1ccccc1Nc1cc(Nc2ccc3[nH]cc(C(=O)C(=O)N(C)C)c3c2)ncc1C(F)(F)F	-14	75*
NC(=O)c1ccccc1Nc1nc(Nc2ccc(Cl)cc2)ncc1Cl	-39	20
Nc1cc(Nc2ccccc2CO)c(C(F)(F)F)cn1	9	56*
CCNc1nc(NCCc2ccc(O)cc2)c2[nH]cnc2n1	13	-5
COc1ccc(CCNc2nc(-c3ccc(OC)nc3)nc3c2ncn3-c2ccccc2)cc1	-11	-6
c1ccc2c(c1)NCC(c1nc3ccc(-c4ccncc4)cc3[nH]1)O2 (stereo not drawn)	11	7
O=C(Nc1ccc2c(c1)OCO2)c1cccc(Nc2ccc(-n3ccnc3)cc2)c1	-5	3
COc1ccc2c(c1)C[C@H](C(=O)Nc1ccc(-c3cn[nH]c3)cc1OCC1CNC1)NC2	-19	-4
c1cc(-c2nc(NCCN3CCOCC3)c3ccncc3n2)ccn1	-13	1
COc1ccc(Nc2nccc(-c3cncc(N4CCOCC4)c3)n2)cc1OC	21	47*
Cc1cnc(Nc2ccc(-n3cnc(N4CCOCC4)n3)cc2)cc1Nc1ccccc1C(N)=O	-31	27
